For 58 compounds, inhibition results are on record in PubChem BioAssay AID652010 (The Scripps Research Institute Molecular Screening Center, 2013).

Molecules are shown by their SMILES. Hit rate of the full screen: of about 370,000 compounds, about 4,100 (1.1%) were called active. Shown is part of a subset that was picked to be rich in actives. Values without a mark were called inactive.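 Rule for the calls: active = inhibition above the mean over all tested compounds plus 3 SD (cut at about 3.6% in these data); inactive = the rest.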

A short description of the assay: relief of DAX-1 repression of SF-1 activity – cell-based, luminescence, SF-1 (NR5A1), full-length DAX-1, primary screen (AID 652010).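 Note: 0% = DAX-1 cells with DMSO and 100% = cells lacking DAX-1 with DMSO; higher inhibition means more luminescence from relief of DAX-1 repression.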 To be noted: HEK293T StAR-luciferase reporter, SF-1/DAX-1 repression relief; at 6.8 µM; active compounds read high.
With `Fc1ccccc1-c1cc2cc3c(cc2cn1)OCO3`, the inhibition is 1.9%.

Consider `Cc1ccc(S(=O)(=O)NCC(=O)Nc2ccc3c(c2)OCCO3)cc1`, for which the inhibition was -0.38%.

As for `Cc1ccc(C(=O)Nc2ccc3c(c2)OCCO3)cc1S(=O)(=O)N1CCOCC1`, the inhibition was 1.01%.

Take `O=C(NN=CC=Cc1ccccc1)C(O)C(O)C(=O)NN=CC=Cc1ccccc1` (stereo not drawn): the inhibition was 0.1%.

`Cc1cc(C)cc(NC(=O)NC2CCCCCCC2)c1`: the inhibition was 3.33%.

As for `COc1ccc(-c2cn3ccc(C)cc3n2)cc1`, the inhibition is 5.29% (active).

In the case of `CCCCCCc1cc2cc(-c3nnc(-c4cccc(OC)c4)o3)c(=O)oc2cc1O`, the inhibition was 1.42%.

For `CCCOc1ccc(C(=O)NCCc2ccccc2)cc1`, the inhibition is 5.47% (active).

For the compound `COP(=O)(O)CNC(=O)OCc1ccccc1`, the inhibition was -0.36%.

In the case of `COc1ccc(CN2C(=O)N3Cc4cc(OC)ccc4C3CS2(=O)=O)cc1` (stereo not drawn), the inhibition was -0.73%.

For the compound `CCCC(=O)C1=C(N(C)c2ccccc2)CC(C)(C)C(C(=O)OC)C1=O` (stereo not drawn), the inhibition was 0.24%.

As for `N#Cc1ccc(-c2nc3cc(C#N)c(C#N)cc3nc2-c2ccccc2)cc1C#N`, the inhibition was -0.36%.

For `CC(C)(C)NS(=O)(=O)NC(=O)C1=C(N2CCCC2)COC1=O`, the inhibition was 0.57%.

On to `CCCS(=O)(=O)N1CCC(C(=O)NCCc2ccc(OC)c(OC)c2)CC1`, for which the inhibition is 0.15%.

As for `CC(C)(C)C(c1nc2ccccc2[nH]1)n1c(Cc2csc3ccccc23)nc2ccccc21` (stereo not drawn), the inhibition is 0.83%.

Turning to `Cc1ccc(-c2nc3ccc(Br)cn3c2Cc2ccccc2C(F)(F)F)cc1`, the inhibition is 7.12% (active).

For the compound `CC(c1nnc(SCC(=O)Nc2sccc2C#N)n1-c1ccc(Cl)cc1)N(C)C` (stereo not drawn), the inhibition was 0.06%.

Take `COc1ccc(Nc2cc(=O)n(-c3ccccc3)c3c2c(=O)n(C)c(=O)n3C)cc1`: the inhibition is 0.33%.

As for `COc1ccc(CNC(=O)CSc2n[nH]c(N)n2)cc1OC`, the inhibition was -0.05%.

With `Cc1c(C(=O)Nc2ccccn2)oc2ccc(Br)cc12`, the inhibition is 8.27% (active).

As to `Nc1nc2c(ncn2[C@@H]2O[C@H](C(=O)N[C@H](Cc3ccccc3)C(=O)NCC3CCCCC3)[C@@H](O)[C@H]2O)c(=O)[nH]1`, the inhibition was 1.02%.

Turning to `CC(=O)C1=C(C)N(Cc2ccc(Cl)cc2)C(=S)NC1c1ccc(F)cc1` (stereo not drawn), the inhibition was 0.31%.

On to `C=C(C)C#CC(Cc1ccccc1)N(CC1CC1)/C(N)=N/C(=O)OCc1ccccc1` (stereo not drawn), for which the inhibition is -1.59%.

On to `Cc1ccc(C(=O)NNC(=O)c2ccc3c(c2)OCCO3)cc1`, for which the inhibition is 5.23% (active).

Regarding `COc1cccc(N(C)C(=O)[C@@H](C)[C@@H](O)c2ccc3ccccc3c2)c1`, the inhibition is -0.75%.

Regarding `O=C(CSc1nnc(-c2ccco2)o1)NCC(=O)c1ccccc1`, the inhibition is 1.51%.

Turning to `O=C(Nc1cccc(F)c1)c1coc(=O)c(Br)c1`, the inhibition was 0.24%.

For the compound `CC(=O)c1ccc(S(=O)(=O)NCC2CCN(C(=O)C(=O)c3cccs3)CC2)cc1`, the inhibition was -0.63%.

Consider `CSCCC(NC(=O)c1ccco1)C(=O)OCC(=O)Nc1ncc(Cl)c(C)c1Cl` (stereo not drawn), for which the inhibition is -0.11%.

Take `COC(=O)C1CN(CC(C)C)CCS(=O)(=O)N1Cc1ccc(F)cc1` (stereo not drawn): the inhibition is -0.94%.

As to `CCC(=O)OCCCN1C(=O)CCC12CCC(c1ccccc1)CC2` (stereo not drawn), the inhibition is 0.13%.

As for `CCCNC(=O)Nc1ccc2c(c1)C(=O)N(C)[C@H]1CC[C@H](CC(=O)NCC3CCCCC3)O[C@@H]1CO2`, the inhibition was -0.63%.

As for `OC(c1ccccc1)(c1ccccc1)C1CCN(CCCOc2ccc(-c3ccsc3)cc2)CC1`, the inhibition was -0.82%.

As for `Cc1ccc(-c2nc3ccc(Cl)cn3c2Cc2ccccc2)cc1`, the inhibition was 4.09% (active).

In the case of `Clc1ccc(-n2c(COc3ccccc3)nnc2SCc2nc3ccccc3[nH]2)cc1`, the inhibition was 0.06%.

For the compound `Cc1ccccc1N1CCN(CC(=O)NCc2ccc(Cl)cc2)CC1`, the inhibition was -0.26%.

With `Cc1ccc(C(=O)N(Cc2ccccn2)CC2CCCO2)cc1` (stereo not drawn), the inhibition was 0.03%.

On to `COC(=O)[C@]12C[C@H](CC(=O)NCc3cccc4ccccc34)C(=O)N(CCc3ccc(OC)c(OC)c3)C1=C[C@H](C1CCCC1)O[C@@H]2C`, for which the inhibition is -1.59%.

Consider `COc1ccc(CNC(=O)COc2ccccc2C(=O)c2cnn(-c3ccccc3)c2)cc1OC`, for which the inhibition was 4% (active).

On to `CCOc1cccc(/C=C/c2ccc3ccccc3n2)c1OC(C)=O`, for which the inhibition is 5.71% (active).

With `COc1ccc(/C=C/C(=O)OCC(=O)N2CCN(S(=O)(=O)c3ccc(C)cc3C)CC2)cc1OC`, the inhibition was -1.45%.

`O=C(NC(=S)Nc1ccc(Cl)cc1Cl)C1CC1`: the inhibition is 5.23% (active).

As for `COc1cc(/C=C/C(=O)Nc2ccc(OC)c(S(=O)(=O)N3CCOCC3)c2)ccc1OCC#N`, the inhibition was -2.07%.

Regarding `COc1ccnc(C(=O)N2CCC(Oc3cccnc3)CC2)c1`, the inhibition was -0.42%.

Turning to `CN(C)S(=O)(=O)c1cc(C(=O)Nc2ccn(C)n2)c(Cl)cc1Cl`, the inhibition is -0.84%.

For `O=C(Nc1cccc([N+](=O)[O-])c1)N1CCc2ccccc2C1`, the inhibition was 4.21% (active).

For `CCc1ccc(CN2C(=O)c3ccccc3C2C(=O)NCC2CCCO2)cc1` (stereo not drawn), the inhibition is -0.05%.

For the compound `O=C1CCC2(CCC(c3ccc(Cl)cc3)CC2)N1CCO` (stereo not drawn), the inhibition was -1.36%.

As for `C=CCn1c(C)cc(C(=O)CN2C(=O)c3ccccc3C2=O)c1C`, the inhibition was 3.9% (active).

In the case of `Fc1cnc(N2CCOCC2)nc1NCc1ccccc1`, the inhibition was 0.22%.

For the compound `Cc1ccc(C(=O)Nc2nnc(C3=COCCO3)o2)cc1C`, the inhibition is 1.49%.

Consider `CN(C(=O)COC(=O)c1cc(=O)[nH]c2ccccc12)C1CCCCC1`, for which the inhibition was 3.03%.

Take `CC(=O)OCCN1CCCC12CCC(c1ccccc1)CC2` (stereo not drawn): the inhibition is -0.24%.

For the compound `CCN(CC(=O)Nc1c(F)cccc1F)C(=O)c1ccc(-c2ccccc2)cc1`, the inhibition is 0.8%.

As to `O=C(NN=Cc1ccco1)C(=O)Nc1ccc(Cl)c([N+](=O)[O-])c1`, the inhibition was 0.2%.

`CC(C(=O)N1CCc2ccccc21)N(C)CC(=O)Nc1ccc(F)cc1` (stereo not drawn): the inhibition is -0.82%.

For the compound `CC[C@]1(O)C[C@@H]2CN(CCc3c([nH]c4ccccc34)[C@@](C(=O)OC)(c3cc4c(cc3OC)N(C)[C@H]3[C@@](O)(C(=O)OC)[C@H](OC(C)=O)[C@]5(CC)C=CCN6CC[C@]43[C@@H]65)C2)C1`, the inhibition was 9.42% (active).

As for `Cc1c(C(=O)NC2CCCCC2)oc2ccccc12`, the inhibition is 0.4%.

Broadly, the inhibition is the relative decrease from the control value, in per cent.
